Assay results taken from PubChem BioAssay AID743415 (Broad Institute, 2014).
Entries with a potency or affinity are not part of this list. The source made the active and inactive calls.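 The calls were made as follows: active = compounds lowering Shn3 expression whose fitted half-maximal concentration is at most twice the top valid dose; inconclusive = flat partial decrease or an invalid curve fit; inactive = the rest.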

Test: Shn3 transcript knock-down in Clone20 cells – cell-based, qPCR, cherry-pick, dose response (AID 743415)
Details: Shn3 mRNA qPCR, overnight; series mostly up to 35 µM

Cn1nc(CC(=O)Nc2ccc3c(c2)OCCO3)c2ccccc2c1=O
outcome: inactive

O=C(CSc1nnc(-c2cccnc2)s1)Nc1ccnc2ccccc12
outcome: inactive

CN(CC(=O)Nc1ccccc1Cl)C(=O)c1cccc(S(=O)(=O)N2CCN(c3ccccc3)CC2)c1
outcome: inactive

Cc1ccc([C@@H]2CC(=O)[C@@H]3CN(S(=O)(=O)c4ccccc4C)[C@H](c4ccc(Cl)cc4)C[C@@H]3N2S(=O)(=O)c2ccc(C)cc2)cc1
outcome: inactive

Cc1ccc2nc(NC(=O)C3CCN(S(=O)(=O)c4ccc5c(c4)oc(=O)n5C)CC3)sc2c1
outcome: inactive

Cc1ccc(NC(=O)c2ccc(Cl)c(N3C(=O)C=CC3=O)c2)cc1
outcome: inactive

COc1ccc(-c2cc(C(F)(F)F)nc(S(C)(=O)=O)n2)cc1
outcome: inactive

COCOCCn1cc(CN2CCS(=O)(=O)N(Cc3ccc(-c4ccc(Cl)c(Cl)c4)cc3)C(C(C)C)C2=O)nn1 (stereo unspecified)
outcome: inactive

COc1ccccc1NS(=O)(=O)c1cc(NC(=O)c2ccc(Cl)nc2)ccc1Cl
outcome: inactive

COc1ccccc1NC(=O)Cn1cc(C(=O)C2CC2)c2ccccc21
outcome: inactive

CCCCN1CC(COCc2ccccc2)Oc2cccc(Oc3ccc(C(C)C)cc3)c2S1(=O)=O (stereo unspecified)
outcome: inactive

CC(C)Cn1c(N)c(C(=O)COC(=O)C2Cc3ccccc3CN2S(C)(=O)=O)c(=O)n(C)c1=O (stereo unspecified)
outcome: inactive

CCCn1c(C)cc(C(=O)CN2C(=O)c3ccccc3S2(=O)=O)c1C
outcome: inactive

CCN(CC)c1ccc(NC(=O)CN2C(=O)CSc3ncccc32)c(C)c1
outcome: inactive

Cc1nc(NC(C)c2ccccc2)c2oc3ccccc3c2n1 (stereo unspecified)
outcome: inactive

CCOc1cc(CNCCc2ccc(S(N)(=O)=O)cc2)ccc1OCc1ccccc1
outcome: inactive

Cc1ccccc1OCCOC(=O)c1cc(S(=O)(=O)N2CCCCC2)ccc1N1CCOCC1
outcome: inactive

CCOC(=O)N1CCN(c2ccc(S(=O)(=O)N(Cc3ccccc3)Cc3ccccc3)cn2)CC1
outcome: inactive

Cc1nc2scc(C)n2c(=O)c1S(=O)(=O)Nc1ccc(N2CCOCC2)c(Cl)c1
outcome: inactive

CCc1ccccc1NC(=O)COC(=O)c1c(C)nsc1NC
outcome: inactive

CC(C)(C)C(=O)Nc1ccc(NC(=O)c2ccco2)nc1
outcome: inactive

COCCNc1nc(NCc2ccc(C(C)C)cc2)c2sccc2n1
outcome: inactive

CCCOC(=O)c1ccc(OCC(O)Cn2c(C)nc3ccccc32)cc1 (stereo unspecified)
outcome: inactive

Cn1c(=O)c2c(nc(NCc3ccco3)n2CCc2ccccc2)n(C)c1=O
outcome: inactive

Nc1ncnc2c1c(-c1ccc(Oc3ccccc3)cc1)cn2C1CCCC1
outcome: inactive

O=C(Nc1ccc(Cl)cc1)c1cc(S(=O)(=O)N2CCOCC2)cs1
outcome: inactive

O=C(COC(=O)c1n[nH]c2ccccc12)Nc1ccc(S(=O)(=O)N2CCCC2)cc1
outcome: inactive

CC1CCCC(NC(=O)c2cccc(S(=O)(=O)N3CCN(c4ccccc4)CC3)c2)C1C (stereo unspecified)
outcome: inactive

O=C(Nc1ccc(N2CCOCC2)cc1)c1ccc(Cl)c(S(=O)(=O)N2CCCC2)c1
outcome: inactive

COc1cc(NC(=O)c2cccc3c(-c4cccnc4)coc23)cc(OC)c1OC
outcome: inactive

CC(C)CCOc1cccc(OCC(=O)Nc2ccncc2)c1
outcome: inactive

CC(C)c1nc(SCC(=O)Nc2cccc(C(F)(F)F)c2)c2c(=O)n(C)c(=O)n(C)c2n1
outcome: inactive

O=C(CSc1c2c(nc3ccc(Cl)cc13)CCCC2)NCc1ccco1
outcome: inactive

O=C(c1cc(COc2ccc3ncccc3c2)on1)N1CCCCCC1
outcome: inactive

CCOc1ccc(N(C)S(=O)(=O)c2cc(-c3cc(C)no3)ccc2C(C)C)cc1
outcome: inactive

CCn1c(CNC(=O)c2cc(OC)c(OC)c(OC)c2)cc2cc(C)ccc21
outcome: inactive
